tested on: TESK1; conditions: concentration: 1 μM, replicates: in singlicate; n = 1
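Note: KINOMEscan kinase panel screen.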

Row | SMILES | %Inh [%]
1 | O=C(Nc1n[nH]c2nc(-c3nccs3)c(Br)cc12)C1CCCC1 [SB-742609] | 43
2 | CC1=C(C(=O)Nc2cc3cn[nH]c3cc2F)C(c2ccc(C(F)(F)F)cc2)CC(=O)N1 (stereo not shown) [GSK429286] | 30
3 | CSc1nn2c(=O)cc(N3CCOCC3)nc2n1Cc1cccc(C(F)(F)F)c1C [GSK2363608] | 19
4 | Cl.O=C(Nc1cccc(-c2nn3ncccc3c2-c2ccnc(Nc3cccnc3)n2)c1)c1c(F)cccc1F [GSK312879] | 0
5 | Cc1ccc(NC(=O)Nc2cccc(Cl)c2)cc1-c1ccc(C(=O)Nc2ccncc2)cc1 [GSK1398468] | 18
6 | CC(=O)Nc1nc2cnc(Nc3cc(NC(=O)c4cccc(CCC#N)c4)ccc3C)nc2s1 | 0
7 | COc1cccc(NC(=O)NC2CCN(c3ccnc(Nc4ccc(F)cc4)n3)C2)c1 (stereo not shown) [GSK1379721] | 32
8 | CS(=O)(=O)c1ccc(-c2nc3n(c2-c2ccncc2)CCC3)cc1 [SKF-105942] | 1
9 | CCCc1ccc(S(=O)(=O)NC2CCN(c3ccnc(Nc4ccc(F)cc4)n3)C2)cc1 (stereo not shown) [GSK1379715] | 74
10 | O=S(=O)(c1ccc(-c2ccnc3[nH]ccc23)cc1)N1CCCC1 [GSK846226] | 9
11 | Cc1ccc(NC(=O)Nc2cc(C(C)(C)C)nn2-c2ccccc2)cc1 [GSK1014915] | 13
12 | CN(C)CCN(C)C(=O)c1cc(-c2ccncc2)c(-c2ccc(Cl)c(O)c2)o1.Cl.Cl [SB-710397] | 43
13 | O=C(O)COc1ncnc2cc(-c3ccc4[nH]ncc4c3)sc12 | 13
14 | Cc1cccc(-c2nc(C)cc(Nc3ccncc3)n2)n1 [GSK257997] | 15
15 | O=C(Nc1n[nH]c2nc(-c3nccs3)c(Br)cc12)C1CC1 [SB-742251] | 36
16 | Nc1nc(-c2nccs2)c(-c2ccnc3ccccc23)s1 [GW693542] | 26
17 | CC(C)(C)c1ccc(C(=O)Nc2cn3cc(-c4cccnc4)ccc3n2)cc1 | 4

Row | SMILES | %Inh [%]
18 | Cn1ccc2ncnc(Oc3ccc(NC(=O)Nc4ccccc4)cc3)c21 | 1
19 | Cl.c1ccc(-c2n[nH]cc2-c2ccnc(-c3ccc(CN4CCOCC4)cc3)c2)nc1 [GW776245] | 6
20 | COc1cc2ncn(-c3cc(OCC4CCCO4)c(C(N)=O)s3)c2cc1OC (stereo not shown) [GSK204607] | 0
21 | COc1ccc(C2=C(Nc3cccc(C(=O)O)c3)C(=O)NC2=O)cc1 [SB-390765] | 12
22 | Fc1cc(Cl)ccc1Nc1ccnc2cc(-c3ccc(CN4CCCCC4)o3)ccc12 [GW560116] | 19
23 | O=c1cc(N2CCOCC2)nc2n(Cc3cccc(Cl)c3Cl)ccn12 [GSK2286295] | 1
24 | O=C(Nc1ccccc1)Nc1cccc(Oc2ccc3nccn3n2)c1 | 0
25 | Nc1ncnc2[nH]c(-c3ccccc3)nc12 [AH5015] | 30
26 | Cc1cccc(-c2nc(-c3ccc(S(C)(=O)=O)cc3)sc2-c2ccnc(NCCc3ccccc3)c2)c1 | 11
27 | O=C(Nc1n[nH]c2cc(-c3cccc(F)c3F)ccc12)C1CC1 [SB-733894] | 8
28 | CN1C(=O)C(Nc2ccc(Cl)c(C(=O)O)c2)=C(c2ccc(Cl)cc2)C1=O [SB-404290] | 0
29 | Cn1cncc1-c1ccc2ncnc(Nc3ccc(OCc4ccccc4)cc3)c2c1 [GW320571] | 11
30 | Cn1ccc2ncnc(Oc3cccc(C(=O)Nc4ccccc4)c3)c21 | 0
31 | Fc1cc(Cl)ccc1Nc1ccnc2cc(I)ccc12 [GW551191] | 12
32 | COc1cc2ncnc(Nc3ccc4nc(-c5ccccc5)[nH]c4c3)c2cc1OC.Cl [GW282450] | 20
33 | COc1cccc(-c2cc(-c3c[nH]nc3-c3ccccn3)ccn2)c1 [GW680338] | 15
34 | COc1ccc(CNC(=O)NC2CCN(c3ccnc(Nc4cc(OC)c(OC)c(OC)c4)n3)C2)cc1 (stereo not shown) [GSK1379748] | 2

Reference: publication PMC5540273 (PLoS ONE, 2017)
